# Measurements: the supplement of paper PMC8728848
# The entries come from a sample that favours the strongest signals as a whole.
# Columns and labels:
# Assay in all cases: glycan array binding signal (z-score within array); higher = stronger binding
# Settings in all cases: glycan notation: IUPAC condensed, linker removed
# [1] = target: Fuc(a1-2)Gal(b1-3)GalNAc(b1-4)[Neu5Ac(a2-3)]Gal(b1-4)Glc
# Procedure, shortened: (§1)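 Glycan array binding is given as a within-array Z-score, which can be read as non-binding when negative. The arrays, 3228 of them, came from the Consortium for Functional Glycomics database and were retained only where the protein sequence was available. Z-scores were averaged across arrays of the same protein sequence at different concentrations or buffers and across linkers.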
# [2] = target: Fuc(a1-2)[Gal(a1-3)]Gal(b1-3)GlcNAc
# Procedure, shortened: as §1
# [3] = target: Fuc(a1-2)[GalNAc(a1-4)]Gal(b1-4)GlcNAc
# Procedure, shortened: as §1
# Fuc(a1-4)GlcNAc = target: Fuc(a1-4)GlcNAc
# Procedure, shortened: as §1
# Gal(a1-3)Gal(b1-4)GlcNAc = target: Gal(a1-3)Gal(b1-4)GlcNAc
# Procedure, shortened: as §1
# [4] = target: Gal(b1-3)[Fuc(a1-4)]GlcNAc
# Procedure, shortened: as §1
# [5] = target: Gal(b1-3)[Fuc(a1-4)]GlcNAc(b1-3)Gal(b1-4)[Fuc(a1-3)]GlcNAc
# Procedure, shortened: as §1
# Gal3S(b1-3)GalNAc = target: Gal3S(b1-3)GalNAc
# Procedure, shortened: as §1
# GalNAc(a1-3)Gal = target: GalNAc(a1-3)Gal
# Procedure, shortened: as §1
# GalNAc(a1-3)GalNAc = target: GalNAc(a1-3)GalNAc
# Procedure, shortened: as §1
# [6] = target: GalNAc(b1-3)Gal(a1-4)Gal(b1-4)GlcNAc
# Procedure, shortened: as §1
# GlcA(b1-6)Gal = target: GlcA(b1-6)Gal
# Procedure, shortened: as §1
# GlcNAc(b1-3)Gal(b1-4)Glc = target: GlcNAc(b1-3)Gal(b1-4)Glc
# Procedure, shortened: as §1
# Man(a1-2)Man(a1-3)Man = target: Man(a1-2)Man(a1-3)Man
# Procedure, shortened: as §1
# [7] = target: Man(a1-2)Man(a1-3)[Man(a1-2)Man(a1-6)]Man(a1-6)[Man(a1-3)[Man(a1-6)]Man(a1-6)]Man(b1-4)GlcNAc(b1-4)GlcNAc
# Procedure, shortened: as §1
# [8] = target: Neu5Ac(a2-3)Gal(b1-3)[Neu5Ac(a2-3)Gal(b1-4)]GlcNAc
# Procedure, shortened: as §1
# [9] = target: Neu5Ac(a2-3)Gal(b1-4)GlcNAc(b1-3)Gal(b1-4)GlcNAc(b1-3)Gal(b1-4)GlcNAc
# Procedure, shortened: as §1
# [10] = target: Neu5Ac(a2-3)Gal(b1-4)GlcNAc6S
# Procedure, shortened: as §1
# [11] = target: Neu5Ac(a2-3)Gal(b1-4)[Fuc(a1-3)]GlcNAc(b1-3)Gal(b1-4)GlcNAc
# Procedure, shortened: as §1
# [12] = target: Neu5Ac(a2-6)Gal(b1-4)GlcNAc(b1-2)Man(a1-3)[Neu5Ac(a2-6)Gal(b1-4)GlcNAc(b1-2)Man(a1-6)]Man(b1-4)GlcNAc(b1-4)GlcNAc
# Procedure, shortened: as §1
# [13] = target: Neu5Ac(a2-6)GalNAc(b1-4)GlcNAc
# Procedure, shortened: as §1
# [14] = target: Neu5Gc(a2-3)Gal(b1-3)[Fuc(a1-4)]GlcNAc
# Procedure, shortened: as §1
# Neu5Gc(a2-3)Gal(b1-4)Glc = target: Neu5Gc(a2-3)Gal(b1-4)Glc
# Procedure, shortened: as §1
# Neu5Gc(a2-6)GalNAc = target: Neu5Gc(a2-6)GalNAc
# Procedure, shortened: as §1
binder,measurement,setting,value
"M6PR (Bos taurus), P11456 (protein) MMSPLHSSWRTGLLLLLLFSVAVRESWQTEEKTCDLVGEKGKESEKELALLKRLTPLFNKSFESTVGQSPDMYSYVFRVCREAGNHSSGAGLVQINKSNGKETVVGRFNETQIFNGSNWIMLIYKGGDEYDNHCGREQRRAVVMISCNRHTLADNFN",glycan array binding signal (z-score),[1],2.76
same,glycan array binding signal (z-score),[2],-0.012
same,glycan array binding signal (z-score),[3],-0.255
same,glycan array binding signal (z-score),Fuc(a1-4)GlcNAc,-0.026
same,glycan array binding signal (z-score),Gal(a1-3)Gal(b1-4)GlcNAc,-0.036
same,glycan array binding signal (z-score),[4],-0.132
same,glycan array binding signal (z-score),[5],0.169
same,glycan array binding signal (z-score),Gal3S(b1-3)GalNAc,-0.095
same,glycan array binding signal (z-score),GalNAc(a1-3)Gal,1.42
same,glycan array binding signal (z-score),GalNAc(a1-3)GalNAc,0.045
same,glycan array binding signal (z-score),[6],0.285
same,glycan array binding signal (z-score),GlcA(b1-6)Gal,-0.256
same,glycan array binding signal (z-score),GlcNAc(b1-3)Gal(b1-4)Glc,1.12
same,glycan array binding signal (z-score),Man(a1-2)Man(a1-3)Man,-0.287
same,glycan array binding signal (z-score),[7],3.23
same,glycan array binding signal (z-score),[8],-0.269
same,glycan array binding signal (z-score),[9],-0.446
same,glycan array binding signal (z-score),[10],-0.267
same,glycan array binding signal (z-score),[11],0.517
same,glycan array binding signal (z-score),[12],-0.279
same,glycan array binding signal (z-score),[13],0.219
same,glycan array binding signal (z-score),[14],-0.343
same,glycan array binding signal (z-score),Neu5Gc(a2-3)Gal(b1-4)Glc,-0.187
same,glycan array binding signal (z-score),Neu5Gc(a2-6)GalNAc,1.03
